Assay results as given in patent US20220289795, “EFFICIENT METHOD FOR PREPARING PPR PROTEIN AND USE OF THE SAME” (EditForce, Inc., published 2022).
Numbering of substitutions follows the chain as printed.

How the values were obtained:
Experiment in all cases: RPB-ELISA
Conditions in all cases: tags: N-terminal luciferase, C-terminal 6xHis; label: 5'-biotin; ssRNA
NL_v2_PPR20 = target: T1, NL_v2_PPR20 (Artificial Sequence)
T1 chain: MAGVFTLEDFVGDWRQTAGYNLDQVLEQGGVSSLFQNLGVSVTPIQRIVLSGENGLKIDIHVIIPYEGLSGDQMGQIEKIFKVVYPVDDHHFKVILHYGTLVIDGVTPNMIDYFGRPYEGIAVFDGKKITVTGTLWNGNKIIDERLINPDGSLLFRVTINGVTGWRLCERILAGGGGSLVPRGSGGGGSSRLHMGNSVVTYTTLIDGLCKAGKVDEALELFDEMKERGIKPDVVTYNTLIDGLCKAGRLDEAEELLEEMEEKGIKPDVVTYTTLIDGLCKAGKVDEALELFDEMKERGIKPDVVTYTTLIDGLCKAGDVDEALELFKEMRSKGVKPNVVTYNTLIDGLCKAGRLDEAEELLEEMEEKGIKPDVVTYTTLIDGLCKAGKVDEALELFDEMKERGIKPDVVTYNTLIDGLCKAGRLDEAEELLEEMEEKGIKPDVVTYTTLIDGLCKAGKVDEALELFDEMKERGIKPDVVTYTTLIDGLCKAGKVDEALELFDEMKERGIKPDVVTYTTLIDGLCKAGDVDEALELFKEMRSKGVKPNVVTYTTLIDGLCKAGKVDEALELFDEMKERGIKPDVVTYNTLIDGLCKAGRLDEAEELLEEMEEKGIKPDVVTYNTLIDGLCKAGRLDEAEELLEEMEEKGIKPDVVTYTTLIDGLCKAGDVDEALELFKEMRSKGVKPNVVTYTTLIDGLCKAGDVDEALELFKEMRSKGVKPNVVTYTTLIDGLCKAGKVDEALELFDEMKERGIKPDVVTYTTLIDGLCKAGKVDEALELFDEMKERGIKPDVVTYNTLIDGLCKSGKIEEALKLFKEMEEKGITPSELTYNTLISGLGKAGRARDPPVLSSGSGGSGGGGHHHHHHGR
Summary of the method: (§1)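 5′-biotinylated 30-base RNA probes holding 18-base targets were captured on streptavidin plates, blocked, then bound 30 min at room temperature with E. coli lysate of luciferase-fused PPR protein (1.5×10⁸ LU/μL) in Tris-HCl pH 7.6 buffer. After washing, luminescence minus no-RNA background gave binding power.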

NL_v2_PPR22 = target: T2, NL_v2_PPR22 (Artificial Sequence)
T2 chain: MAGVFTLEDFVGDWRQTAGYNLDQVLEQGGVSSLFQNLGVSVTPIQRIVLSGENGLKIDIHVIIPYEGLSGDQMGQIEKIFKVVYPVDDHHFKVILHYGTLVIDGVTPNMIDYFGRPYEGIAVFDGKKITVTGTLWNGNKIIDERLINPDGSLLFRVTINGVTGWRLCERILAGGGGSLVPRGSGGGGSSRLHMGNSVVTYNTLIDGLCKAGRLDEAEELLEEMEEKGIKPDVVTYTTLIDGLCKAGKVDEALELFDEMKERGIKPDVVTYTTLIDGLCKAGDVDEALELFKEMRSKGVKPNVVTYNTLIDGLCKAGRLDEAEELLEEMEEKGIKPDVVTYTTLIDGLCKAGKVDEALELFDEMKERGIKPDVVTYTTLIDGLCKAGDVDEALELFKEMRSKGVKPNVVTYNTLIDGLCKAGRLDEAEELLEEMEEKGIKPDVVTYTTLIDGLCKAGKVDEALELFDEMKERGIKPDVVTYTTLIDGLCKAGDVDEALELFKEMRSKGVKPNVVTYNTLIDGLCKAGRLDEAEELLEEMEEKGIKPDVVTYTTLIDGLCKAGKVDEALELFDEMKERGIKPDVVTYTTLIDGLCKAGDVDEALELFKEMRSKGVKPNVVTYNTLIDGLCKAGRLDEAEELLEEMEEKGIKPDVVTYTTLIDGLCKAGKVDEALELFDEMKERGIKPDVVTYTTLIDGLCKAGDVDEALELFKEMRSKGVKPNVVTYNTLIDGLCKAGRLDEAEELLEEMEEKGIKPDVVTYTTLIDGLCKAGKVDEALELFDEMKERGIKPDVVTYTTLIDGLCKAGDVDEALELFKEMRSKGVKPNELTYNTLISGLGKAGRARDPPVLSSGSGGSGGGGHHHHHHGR
Summary of the method: as §1

NL_v2_PPR16 = target: T3, NL_v2_PPR16 (Artificial Sequence)
T3 chain: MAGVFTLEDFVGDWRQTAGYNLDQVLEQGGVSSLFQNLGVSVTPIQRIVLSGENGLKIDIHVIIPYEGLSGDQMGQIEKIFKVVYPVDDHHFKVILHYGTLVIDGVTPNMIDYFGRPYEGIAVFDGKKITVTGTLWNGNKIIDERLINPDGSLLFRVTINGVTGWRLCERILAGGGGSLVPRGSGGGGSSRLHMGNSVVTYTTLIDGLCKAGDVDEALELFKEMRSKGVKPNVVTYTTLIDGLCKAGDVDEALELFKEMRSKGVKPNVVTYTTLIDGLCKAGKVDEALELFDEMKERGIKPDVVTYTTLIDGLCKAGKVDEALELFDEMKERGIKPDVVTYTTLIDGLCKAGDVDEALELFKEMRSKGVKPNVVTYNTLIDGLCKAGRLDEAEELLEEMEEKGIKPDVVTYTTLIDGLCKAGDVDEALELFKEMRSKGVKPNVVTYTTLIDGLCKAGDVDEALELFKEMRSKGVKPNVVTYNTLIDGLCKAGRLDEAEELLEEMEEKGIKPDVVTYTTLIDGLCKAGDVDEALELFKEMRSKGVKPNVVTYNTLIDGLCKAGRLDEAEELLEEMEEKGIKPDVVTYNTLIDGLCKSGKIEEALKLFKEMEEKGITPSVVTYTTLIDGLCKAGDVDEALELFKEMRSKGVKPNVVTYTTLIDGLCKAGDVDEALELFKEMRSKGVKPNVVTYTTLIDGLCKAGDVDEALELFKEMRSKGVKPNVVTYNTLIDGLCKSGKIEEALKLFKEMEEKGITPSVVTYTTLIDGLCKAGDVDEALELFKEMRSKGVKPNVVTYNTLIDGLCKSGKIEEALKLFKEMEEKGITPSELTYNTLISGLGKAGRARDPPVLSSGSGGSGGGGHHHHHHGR
Summary of the method: as §1

v3.1_PPR22 = target: T4, v3.1_PPR22 (Artificial Sequence)
T4 chain: T2 chain with D283K, D388K, D493K, D598K, D703K, D808K
Summary of the method: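 5′-biotinylated 30-base RNA probes (18-base target) immobilised on streptavidin plates, then bound 30 min at RT by E. coli lysate with luciferase-fused PPR protein (1.5×10⁸ LU/μL) in Tris pH 7.6 buffer. Binding = luminescence minus no-RNA background.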

## GUGGGGGUGGUAGGAAAU
NL_v2_PPR20
  binding signal: 22.4 log2 luminescence
NL_v2_PPR22
  binding signal: 21 log2 luminescence
NL_v2_PPR16
  binding signal: 22.1 log2 luminescence
v3.1_PPR22
  binding signal: 20.8 log2 luminescence

## GGUGGUGAGGCCCUGGGC
NL_v2_PPR20
  binding signal: 21.1 log2 luminescence
v3.1_PPR22
  binding signal: 20.9 log2 luminescence
